Compound activity: PubChem, National Center for Advancing Translational Sciences (NCATS)
ERG Ets-DNA blk: blocks human ERG Ets domain binding to DNA. P11308. fluorescence polarization, His-ERG Ets domain / labelled DNA. Potency, µM (doses to about 76.9 µM), for the others: at the top dose FP activity, negative = inhibition, hits mostly inhibitors. 0.028% of 370,000 active; active = well fitted inhibition curve with a large enough effect in the polarisation, with a control signal flat; inconclusive = small, poorly fitted or top-dose-only effect, or effect the other way, or a change in a side signal; inactive = no such curve, though single readings can be large or run the other way; the % refers to the polarisation;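 note: polarization taken with two DNA probes labelled with fluorescein and Texas red; % of control where 0% means no effect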
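His-tagged ERG Ets domain (1 uM in the protein solution; 300mM KCl, 50mM Tris-HCl, 1mM EDTA, 1mM DTT, pH 7.5) received compound, then a probe mix of 5 nM fluorescein-DNA and 100nM Texas-615-DNA. Fluorescence polarization was read for both dyes.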
TRb SRC2 PPI: TRbeta-SRC2 interaction inhibition | P10828 | TRbeta-SRC2 peptide binding, fluorescence polarization; receptor liganded with 1 µM T3 | Potency, µM (top dose mostly 106 µM), for the others: top-dose activity change, negative = inhibition, usual class: inhibitors | 0.065% of 280,000 active | AID 1469;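 note: plate controls were bound peptide for no effect and peptide without receptor for full effect; nearly all actives have a fitted effect of over 50% in size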
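Read-out is fluorescence polarization (555 nm excitation, 632 nm emission) of a Texas Red SRC2 coactivator peptide; loss of signal reflects blocked binding to human TRb ligand-binding domain in the presence of 1 uM T3.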
BLM helicase inh: Bloom syndrome helicase (human) inhibition | recombinant BLM DNA unwinding, fluorescence dequenching | Potency, µM (series often up to 56.1 µM), for inactives: at the highest dose activity change, negative = inhibition, most hits filed as inhibitors | 0.2% of 350,000 active | AID 2528;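 note: plate controls were vehicle for no effect and no enzyme for full effect; nearly all actives have a fitted effect of over 35% in size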
TR SRC2 fluor cs: Texas Red fluorescence interference in TRb-SRC2 counter-screen; TRb/SRC2 Texas Red total fluorescence interference; Potency, µM (doses to about 106 µM), for inactives: top-dose fluorescence change, negative = quenching; 0.29% of 280,000 active; active = well fitted curve in either direction with a large enough effect; inconclusive = small, poorly fitted or top-dose-only effect; note: % is set by controls: 0 for no effect and ±100 for the full control effect
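Human TRβ ligand-binding domain (0.6 uM) and Texas Red SRC2 peptide (20 nM) in Tris buffer with 1 uM T3 and 5% DMSO were incubated with pinned compound for 5 hr at ambient temperature. Total fluorescence was computed as S + 2P (555/632 nm).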
RECQ1 inh-1: inhibitors of human RECQ1 DNA helicase; Potency, µM (top dose mostly 57.3 µM), for inactives: at the top dose activity, negative = inhibition, actives largely listed as inhibitors; P46063; RECQ1 DNA unwinding, red fluorescence kinetic read; 0.54% of 240,000 active;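 note: plate controls were vehicle for no effect and no enzyme for full effect; nearly all actives have a fitted effect of over 30% in size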
Target sequence (P46063 whole entry, looked up): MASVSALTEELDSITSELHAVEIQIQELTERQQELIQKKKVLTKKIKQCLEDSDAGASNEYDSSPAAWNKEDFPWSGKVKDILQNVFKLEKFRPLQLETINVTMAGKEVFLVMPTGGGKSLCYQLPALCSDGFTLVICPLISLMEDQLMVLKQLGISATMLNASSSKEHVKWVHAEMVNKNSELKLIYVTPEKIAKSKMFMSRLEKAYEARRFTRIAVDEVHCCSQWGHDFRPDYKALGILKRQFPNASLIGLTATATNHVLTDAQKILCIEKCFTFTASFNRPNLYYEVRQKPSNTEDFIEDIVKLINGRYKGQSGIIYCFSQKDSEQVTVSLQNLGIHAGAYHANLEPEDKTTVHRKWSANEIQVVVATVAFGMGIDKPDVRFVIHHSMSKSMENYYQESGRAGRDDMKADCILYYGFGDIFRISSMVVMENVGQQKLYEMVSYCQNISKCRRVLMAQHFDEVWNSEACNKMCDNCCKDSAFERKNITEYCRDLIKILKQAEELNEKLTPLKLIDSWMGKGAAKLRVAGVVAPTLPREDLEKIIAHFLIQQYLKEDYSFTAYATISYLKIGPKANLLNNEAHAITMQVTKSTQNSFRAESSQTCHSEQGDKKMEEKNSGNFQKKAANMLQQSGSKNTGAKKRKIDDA
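50 nM RECQ1T1 preincubated 15 min with compound in Tris pH 8.0 buffer with MgCl2, DTT, Tween-20 and 2.5 ug/ml poly(dI-dC); started with 200 nM TAMRA/BHQ-2 forked duplex and 2 mM ATP. Unwinding read as fluorescence (525/598 nm), two reads 2 h apart.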
GoLoco inh red: inhibitors of human Gai1-RGS12 GoLoco interaction (red fluorophore). P63096. Gai1:RGS12 GoLoco peptide FP, rhodamine, 10 min. Potency, µM (highest dose often 61.6 µM), without a hit: top-dose activity, negative = inhibition, actives largely listed as inhibitors. 0.44% of 230,000 active; active = well fitted inhibition curve with a large enough effect, not every such curve was filed as active; inactive = no such curve, though single readings can be large or run the other way; note: % is set by controls: 0 for no effect and ±100 for the full control effect; nearly all actives have a fitted effect of over 30% in size
RECQ1 conf: confirmation of human RECQ1 helicase inhibitors | 28% of 610 active | Potency, µM (top dose mostly 229 µM), for inactives: at the highest dose activity change, negative = inhibition, actives largely listed as inhibitors | RECQ1 helicase DNA unwinding, fluorescence | shares compounds with RECQ1 inh-1 | AID 2708; note: % is set by controls: 0 for no effect and ±100 for the full control effect; nearly all actives have a fitted effect of over 45% in size
RECQ1 ADP FP: displaces ADP in a fluorescence polarization counter-screen for RECQ1 hits; shares compounds with RECQ1 inh-1; ADP fluorescence polarization displacement counterscreen; Potency, µM (highest dose often 228 µM), inactives show top-dose activity change, negative = inhibition, most hits filed as inhibitors; 27% of 530 active; note: % is set by controls: 0 for no effect and ±100 for the full control effect; nearly all actives have a fitted effect of over 45% in size
RECQ1 inh-2: blocks human RECQ1 DNA unwinding | shares compounds with RECQ1 inh-1 | recombinant RECQ1 DNA unwinding, red fluorescence | Potency, µM (series often up to 119 µM), for the others: at the top dose activity, negative = inhibition, actives largely listed as inhibitors | 15% of 1,100 active; note: % is set by controls: 0 for no effect and ±100 for the full control effect; nearly all actives have a fitted effect of over 50% in size
Active calls of the source: *; i = inactive; ? = inconclusive; / = not tested or not shown; ! = a repeat was not active; [ ] = remark or other dose. Most compounds without a hit are left out; they make up all but 0.71% or so of the library. Unless noted, calls come from the whole dose curve; as a rule, active = well fitted curve in the direction sought with a large enough effect; inconclusive = small, poorly fitted or top-dose-only effect, or another doubt; inactive = no such curve, though single readings can be large; an effect the other way counts as inactive or inconclusive. Potency is the fitted concentration of half-maximal effect.

SMILES | ERG Ets-DNA blk | TRb SRC2 PPI | BLM helicase inh | TR SRC2 fluor cs | RECQ1 inh-1 | GoLoco inh red | RECQ1 inh-2 | others
COc1ccc(-n2cc(C(=O)N(C)c3cc(C)ccc3OC)c3ccccc3c2=O)cc1 | 3% | 1% | -11% | -22% | / | / | /
COC/C=C/C1=CC2=CC(=O)C(C)(OC(=O)CCc3ccccc3)C(=O)C2=CO1 (configuration not stated) | / | 10% | 2% | -3% | -3% | 3% | /
O=S(=O)(c1ccc(-c2nnc(SCc3nnc(-c4ccccc4)o3)o2)cc1)N1CCCC1 | 15% | -15% | -1% | -1% | 9% | 0% | / | RECQ1 conf=8%;RECQ1 ADP FP=6%
C=C1C(n2cnc3c(=O)[nH]c(N)nc32)C[C@H](O)[C@H]1CO (some centres not stated) | / | / | 0% | / | / | / | /
CC(=O)N(C)/C=C1\Sc2ccccc2C1=O | 0% | 8% | -2% | 9% | ? | 16% | -15%
CCCCC/C=C/C=C1/C(=O)C=C[C@@H]1C/C=C\CCCC(=O)O | / | 1% | 70% | 1% | 35µM*! | -10% | ?
Cn1c(=O)cc(SCC(=O)NCCc2ccc(Cl)cc2)c2cc(Cl)ccc21 | 4% | -7% | -2% | -17% | / | / | /
CCc1nnc(NS(=O)(=O)c2ccc(NC(=S)NC(=O)c3ccccc3)cc2)s1 | 18% | 6% | 5% | -1% | -8% | 0% | /
COc1ccccc1CNC(=O)C(CC(C)C)N1Cc2ccccc2C1=O (configuration not stated) | 4% | 2% | -2% | -25% | / | / | /
CC1CC=CC2C1C(=O)N(Cc1ccccc1)C2c1ccc(-c2cc3ccccc3s2)cc1F (configuration not stated) | / | 6% | -7% | 0% | 14% | / | /
COC(=O)C1=C(C(=O)OC)[C@@H]2N(Cc3ccccc3)c3ccccc3[C@@]23C[C@@H](C(=O)OC)N(S(=O)(=O)c2ccc4c(c2)OCCN4C)C3=N1 | / | 7%[11.2 µM] | 3%[12.4 µM] | -3%[11.2 µM] | ? | 3%[14.2 µM] | /
CCn1c(SC(C)C(=O)O)nc2sc3c(c2c1=O)CCC3 (configuration not stated) | 4% | -15% | -10% | -7% | ? | 7% | ?
O=C(Cl)c1cccc(C(=O)Cl)c1 | / | -5%[201 µM] | / | -3%[201 µM] | / | / | /
C=CCC(C)(O)C#Cc1ccccc1 (configuration not stated) | / | -7% | -1% | 0% | -10% | 117% | /
CCNc1ccc2c(Cl)cc(=O)oc2c1 | -6% | -15% | 0% | 8% | 35µM* | 16% | -38%
Cc1nc2c(ccc3nc(NC(=O)C(c4ccccc4)c4ccccc4)sc32)s1 | 0% | 11% | -10% | -1% | 25µM* | 1% | -22%
CC1=CC2C3CC(C=C3C)C2C1 (configuration not stated) | / | 1%[201 µM] | / | -5%[201 µM] | / | / | /
CCOc1cc(/C=C(/NC(C)=O)C(=O)O)cc(Cl)c1OCc1cccc(Br)c1 | 4% | -5% | -2% | -1% | -3% | 4% | / | RECQ1 conf=?;RECQ1 ADP FP=-9%
CCc1nc(Nc2ccc(N3CCN(C(C)=O)CC3)cc2)c2oc3ccccc3c2n1 | -2% | -18% | -14% | ? | ? | / | -17%
Oc1ccc(N=Cc2ccc(-c3cccs3)s2)cc1 | ? | 32µM* | ? | 9% | 6.3µM* | -25% | / | RECQ1 conf=10%[114 µM];RECQ1 ADP FP=50µM*
COc1ccc(N2CCN(C(=O)c3ccc4c(=O)n(CCc5ccc(OC)c(OC)c5)c(=O)[nH]c4c3)CC2)cc1 | -2% | -3% | -7% | ? | -13% | -16% | / | RECQ1 conf=6%;RECQ1 ADP FP=?
COCCn1c(N)c(C(=O)NCc2cccs2)c2nc3ccccc3nc21 | -15% | ? | -13% | -5% | ? | 11% | -16%
CN1/C(=C\C=C2/SC(=S)N(CC(=O)O)C2=O)C(C)(C)c2ccccc21 | ? | ? | 14µM* | 45µM*[fluorescent] | 25µM* | -144% | / | RECQ1 conf=40µM*;RECQ1 ADP FP=3.2µM*
CCc1nnc(NS(=O)(=O)c2ccc(NC(=S)NC(=O)/C=C/c3ccc(C(C)C)cc3)cc2)s1 | / | 14% | -20% | -7% | ? | 7% | ?
CC(=O)c1ccc(NC(=O)c2cn3c4c(ccc(Cl)c4c2=O)OC(C)C3)cc1 (configuration not stated) | -9% | 0% | -6% | 4% | / | / | /
SMILES | ERG Ets-DNA blk | TRb SRC2 PPI | BLM helicase inh | TR SRC2 fluor cs | RECQ1 inh-1 | GoLoco inh red | RECQ1 inh-2 | others
CCCSc1nc2cc(C)c(C)cc2n1CC(O)CO (configuration not stated) | 2% | -2% | 2% | -4% | i | 5% | /
COc1ccc(N2CCN(CCCNC(=O)c3c(C)nn(-c4ccc(F)cc4)c3-n3cccc3)CC2)cc1 | -8% | -2% | 0% | -3% | / | / | /
CCOC(=O)c1ccc(-n2c(CCC(=O)O)ccc2-c2ccc(Br)cc2)cc1 | -2% | 8% | -7% | -2% | / | / | /
COc1ccc2c(c1)O[C@H](c1ccc3c(c1)OCO3)[C@@H](OC(=O)NC1CCCC1)C2=O | / | 6% | 2% | -2% | -2% | 3% | /
CCCC1=C/C(=C/c2ccc(-c3ccccc3OC)o2)C(=O)O1 | 1% | -1% | -11% | 0% | 22µM* | 60% | / | RECQ1 conf=?
C[C@@H](C(=O)Nc1ccc2ccccc2c1)[C@@H]1C[C@@]1(C)[C@@H](NC(=O)c1ccncc1Cl)c1ccccc1 | / | 5% | 2% | -7% | -7% | 11% | /
CN(C)c1ccc(C2C3=C(CCCC3=O)OC3=C2C(=O)CCC3)cc1 | 2% | -13% | -14% | 2% | ? | -23% | 1%
CN(C)S(=O)(=O)c1ccc(NC(=O)Cc2ccc(S(=O)(=O)N3CCOCC3)s2)cc1 | 0% | 0% | -22% | -4% | ? | 12% | ?
Cc1ccc(/C=C/C(=O)NCc2ccco2)o1 | / | 2% | 3% | -1% | -15% | -6% | /
CCc1cc(C(=O)c2ccc(OC)cc2)c(NC(=O)CCC(=O)O)s1 | -5% | -6% | -2% | 3% | i | -1% | / | RECQ1 conf=8%;RECQ1 ADP FP=-15%
